The record followed here is PubChem BioAssay (Tox21).

Assay [1] is described as follows: qHTS assay to identify small molecule HDAC inhibitors (AID 1259364).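 Further: wild-type HCT-116 cells with endogenous class I/II HDAC activity; top concentration of the series differs between compounds; nearly all actives have a fitted effect of over 45% in size.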 Put shortly:
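Relative class I and II HDAC activity is taken from the luminogenic signal in HCT-116 cells, with compound exposure 2 hr and reagent development 30 min at room temperature.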
In general terms: Quantitative high-throughput screening tests each substance at several concentrations.

Assay [2] can be described thus: qHTS assay to identify small molecule HDAC inhibitors - cell viability counter screen (AID 1259365). Further: series mostly up to about 92 µM; nearly all actives have a fitted effect of over 50% in size. The method, boiled down: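 CellTiter-Glo luminescence (30 min, room temperature) reported viability after a 2 h compound exposure at 37 C. Cells: wild-type HCT-116, 1,500 per well, seeded the night before.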
Assay [3] can be described thus: qHTS assay to identify small molecule agonists of the sonic hedgehog signaling (Shh) pathway - cell viability counter screen (AID 1259366). Further: nearly all actives have a fitted effect of over 50% in size. The method, boiled down:
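Cytotoxicity counter screen: CellTiter-Fluor reagent added after 23 h compound exposure, then 1 h at 37C and fluorescence read. Cells were 3T3 Gli1-Luc, seeded 2,000 per well and dosed 4 h post-plating.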

A short description of assay [4]: qHTS assay to identify small molecule antagonists of the sonic hedgehog signaling (Shh) pathway - cell viability counter screen (AID 1259367). Further: nearly all actives have a fitted effect of over 55% in size. Put shortly: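 NIH/3T3-derived Gli1-Luc reporter cells, 2,000/well, plated 4 hr before compound addition, then stimulated with conditioned medium for 24 hr at 37C. Viability measured in the same wells by CellTiter-Fluor fluorescence, reagent added at 23 hr for 1 hr.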

Assay [5] can be described thus: qHTS assay to identify small molecule agonists of the sonic hedgehog signaling (Shh) pathway (AID 1259368; calls by dose curve;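 further: NIH/3T3-derived 3T3Gli1-Luc cells carrying a stable Gli1-driven firefly luciferase reporter; series mostly up to about 92 µM; nearly all actives have a fitted effect of over 15% in size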). The method, boiled down: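 Mouse fibroblast (NIH/3T3) reporter cells with stably integrated Gli1-Luc were treated 24 hr with compound; firefly luciferase luminescence served as the read-out.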
Assay [6] addresses Estrogen receptor beta (Homo sapiens) (UniProt Q92731). The assay can be described thus: qHTS assay to identify small molecule agonists of the estrogen receptor beta (ER-beta) signaling pathway (AID 1259377; active means well fitted activation curve with a large enough effect in the signal ratio in the repeat runs, not every such curve was filed as active; the % refers to the signal ratio). Put shortly:
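Ratiometric beta-lactamase FRET read-out came after 2 h substrate loading at room temperature. It followed 16 h compound treatment at 37C of GripTite HEK293T cells carrying a UAS-bla reporter, plated in 2% charcoal-stripped FBS medium.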

Assay [7] has the same target. Put plainly: qHTS assay to identify small molecule antagonists of the estrogen receptor beta (ER-beta) signaling pathway (AID 1259378; active means well fitted inhibition curve with a large enough effect in the signal ratio in the repeat runs, not every such curve was filed as active; the % refers to the signal ratio). The method, boiled down:
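ER-beta-UAS-bla HEK293T cells in 2% charcoal-stripped FBS medium treated with compound plus 1nM final 17-beta-estradiol for 16 hr at 37C. Beta-lactamase reporter read by FRET substrate fluorescence after 2 hours at room temperature.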

Assay [8] is described as follows: qHTS assay to identify small molecule antagonists of the sonic hedgehog signaling (Shh) pathway (AID 1259369; calls by dose curve; further: nearly all actives have a fitted effect of over 45% in size; further: potency means the concentration at half of the fitted maximal effect). The method, boiled down:
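Conditioned medium drives Shh signalling in 3T3Gli1-Luc cells; compounds in DMSO co-applied, 24hr at 37 C, then luciferase luminescence.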

Assay [9] can be described thus: qHTS assay to identify small molecule agonists of the estrogen receptor beta (ER-beta) signaling pathway - cell viability counter screen (AID 1259380). Further: nearly all actives have a fitted effect of over 30% in size. Put shortly:
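Cells used were ER-beta-UAS-bla HEK293T in medium with 2% charcoal-stripped FBS. They were treated for 16 hr at 37C. Viability came from CellTiter-Glo luminescence.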

Assay [10] can be described thus: qHTS assay to identify small molecule agonists of the androgen receptor (AR) signaling pathway in the presence of an antagonist - cell viability counter screen (AID 1259379).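 Further: MDA-kb2 human breast cancer cells carrying an MMTV luciferase reporter; series mostly up to about 92 µM; nearly all actives have a fitted effect of over 25% in size.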 The method, boiled down:
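A CellTiter-Fluor read-out measured viability of MDA-kb2 reporter cells (MMTV promoter with AR and GR response elements). Treatment: nilutamide 3.0uM final with compounds at 15 concentrations, 16 hr, 37C, 0% CO2.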

Each structure is given as a SMILES string. Unmarked numbers belong to inactive results. Records with an inconclusive call do not appear. Activity calls are given as the source filed them. Unless noted, the call rests on the fitted dose curve; in most records, active means well fitted curve in the direction sought with a large enough effect in the repeat runs; inconclusive means weak or mixed curves; inactive means no such curve, though single readings can be large; an effect the other way counts as inactive or inconclusive.
On the % scale 0 is the no-effect control and ±100 the full control effect.

Chain of Estrogen receptor beta (Homo sapiens) (Q92731 whole entry, looked up): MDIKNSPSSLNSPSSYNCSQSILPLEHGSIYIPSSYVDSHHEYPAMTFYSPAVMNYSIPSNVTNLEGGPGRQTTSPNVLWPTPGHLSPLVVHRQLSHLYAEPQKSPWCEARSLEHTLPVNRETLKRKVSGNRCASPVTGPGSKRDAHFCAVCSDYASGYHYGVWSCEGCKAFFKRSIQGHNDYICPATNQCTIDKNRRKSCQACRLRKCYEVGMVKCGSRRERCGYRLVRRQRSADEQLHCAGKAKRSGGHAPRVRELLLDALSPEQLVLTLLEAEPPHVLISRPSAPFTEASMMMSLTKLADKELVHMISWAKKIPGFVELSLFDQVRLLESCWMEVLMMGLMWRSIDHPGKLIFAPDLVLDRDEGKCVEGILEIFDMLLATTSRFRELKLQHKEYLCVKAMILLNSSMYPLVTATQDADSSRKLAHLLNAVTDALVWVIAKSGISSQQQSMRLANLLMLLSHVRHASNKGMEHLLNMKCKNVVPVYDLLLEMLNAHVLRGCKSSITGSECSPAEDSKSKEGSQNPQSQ

As to `CCOc1ccc(NC(=O)OC(C)C)cc1OCC`, the Potency entry in assay [1], in [3], in [4] and in [6] was “inactive” in each case. For the same compound, the compound was classed as inactive in assay [2], in assay [5] and in assay [7].
As for `O=C(O)c1ccccc1C(=O)OCc1ccccc1`, the Potency entry in [1], in assay [3], in assay [4] and in assay [8] was “inactive” throughout. Also, the outcome in assay [2], in assay [5] and in assay [9] was inactive.
As for `Cc1cc(C)cc([N+](=O)[O-])c1`, the Potency entry in [1], in [3], in [4], in assay [8] and in [10] was “inactive” each time. For the same compound, the result in assay [2], in assay [5] and in [9] was inactive.
With `CCC(C)(C)C1CCC(=O)CC1`, the Potency result in assay [1], in assay [3], in [4], in assay [8] and in assay [10] was “inactive” in each case. Moreover, the result in assay [2], in [5] and in assay [9] was inactive.
Turning to `NC(=O)C1(N2CCCCC2)CCN(CCCC(=O)c2ccc(F)cc2)CC1`, the Potency result in assay [1], in assay [3], in assay [4], in assay [8] and in assay [10] was “inactive” in each case. The compound was classed as inactive in assay [2], in assay [5] and in assay [9].
Turning to `C=CCCCCCCCCCCC`, the activity change, negative = inhibition in [1] was 4.91% [at 8.39 µM]; in assay [8], -3.37% [at 8.39 µM]. For the same compound, the activity change, negative = cytotoxicity was 4.34% [at 8.39 µM] in assay [2], 0.376% [at 8.39 µM] in assay [10] and -6.43% [at 8.39 µM] in assay [9]. The viability change, negative = cytotoxic was 3.1% [at 8.39 µM] in assay [3] and 2.53% [at 8.39 µM] in [4]. In addition, the activity change in assay [5] was 0.0597% [at 8.39 µM].
On to `CCOC(=O)CC(CC(=O)OCC)(OC(C)=O)C(=O)OCC`, for which the Potency result in assay [1], in assay [3], in assay [4] and in [10] was “inactive” each time. Moreover, the compound was called inactive in [2], in assay [5], in [7] and in assay [9].
Consider `COC(/C=C(\C)CCC=C(C)C)OC`, for which the Potency result in [1], in assay [3], in assay [4], in [6] and in [10] was “inactive” each time. The result in assay [2], in [5], in assay [7] and in assay [9] was inactive.
For `COc1ccc(/C=N/NC(=O)c2ccncc2)cc1OC`, the Potency result in [1], in [3], in [4] and in assay [6] was “inactive” each time. Further, the result in [2], in assay [5], in assay [7] and in [9] was inactive.
As for `Oc1ccccc1Cc1ccccc1O`, the Potency result in [1] and in [4] was “inactive” in each case. The compound was classed as inactive in assay [2] and in assay [5]. For the same compound, in [8], the Potency was 30.6 µM (active).
Take `C[CH2][Ge]([Cl])([CH2]C)[CH2]C`: the Potency entry in assay [1], in assay [3], in assay [4], in assay [6] and in [10] was “inactive” throughout. The compound was called inactive in assay [2], in [5], in assay [7] and in [9].
As for `C[C@@H]1C[C@H]2[C@@H]3C[C@H](F)C4=CC(=O)C=C[C@]4(C)[C@@]3(F)[C@@H](O)C[C@]2(C)[C@@]1(O)C(=O)CO`, the Potency result in assay [1], in [4], in assay [6] and in assay [10] was “inactive” in each case. Also, the result in assay [2], in [5], in [7] and in [9] was inactive. The Potency in assay [8] is 0.668 µM (active).
For `CC1(N)CCC(C(C)(C)N)CC1` (stereo not drawn), the Potency result in assay [1], in assay [3], in assay [4], in assay [6] and in [10] was “inactive” throughout. In addition, the result in [2], in assay [5], in assay [7] and in [9] was inactive.
